SMILES strings stand for the structures. The campaign covered roughly 420,000 compounds. About 50,000 (12%) were called active. Where a call stands in place of a potency, no number is given. Another 26% or so got no clear call; they are omitted. The sample holds actives, similar compounds and a random draw of the others, so the mix is not that of the screen. Values without a mark were called inactive. Calls come from the whole dose curve; as a rule, active = well fitted inhibition curve with a large enough effect; inconclusive = small, poorly fitted or top-dose-only effect; inactive = flat fitted curve, though single readings scatter.
Potency is the fitted concentration of half-maximal effect.

The nature of this assay: qHTS for Inhibitors of human tyrosyl-DNA phosphodiesterase 1 (TDP1): qHTS in cells in presence of CPT. Note: nearly all actives have a fitted effect of over 55% in size. The note with it: chicken DT40 Tdp1-/-;hTDP1 cells + 20 nM CPT, ATP luminescence, 48 h; series mostly up to 46.2 µM. The essentials:
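Chicken DT40 Tdp1-/- cells complemented with human TDP1, 400 cells/well, exposed to compounds plus 20 nM camptothecin for at least 48 h at 37 C; viability read as ATP content by CellTiter-Glo luminescence.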
For the compound `Cc1ccc2nsnc2c1S(=O)(=O)N1CCCC1C(=O)O` (stereo unspecified), the Potency result was “inactive”.
On the same count and under the same terms, the entry for `NC(=O)COc1ccccc1C(=O)NC12CC3CC(CC(C3)C1)C2` is “inactive”; for `CC(=O)Nc1cccc(C(=O)Nc2nc(C)cs2)c1` it is “inactive”.
Take `CN(CC(=O)NCCc1ccc(S(N)(=O)=O)cc1)CC(=O)Nc1ccc(F)c(F)c1F`: the Potency result is “inactive”.
Take `CS(=O)(=O)N1CCN(C(=O)c2cc3ccccc3oc2=O)CC1`: the Potency result is “inactive”.
In the case of `COC(=O)[C@@H]1C[C@@]2(O)[C@@H](O)[C@@H](O)[C@@H](O)C[C@H]2N1Cc1ccc(C)s1`, the Potency entry is “inactive”.
Still for that read-out and setting: next, `Cn1nccc1/C=N\NC(=O)c1ccc(Cl)cc1`: “inactive”; `O=C(NNC(=O)c1ccccc1O)c1ccccc1O`: 5.17 µM (active).
Still for that read-out and setting: next, `CN1CCn2cnc(C(=O)NCC(=O)OC(C)(C)C)c2C1=O`: “inactive”; `O=C1NC[C@H](CCCCN2C[C@H](Cc3ccccc3)N(Cc3ccccc3)C(=O)C2=O)N(CCc2ccc(O)cc2)C1=O`: “inactive”; `CC(Sc1nnc(CNC(=O)c2ccccc2F)n1C)C(=O)Nc1nccs1` (stereo unspecified): “inactive”.
With `CCOC(=O)c1ccc2[nH]c(C)c(CN3CCN(C)CC3)c(=O)c2c1`, the Potency result was “inactive”.
Still for that read-out and setting: the entry for `CC1(C(=O)NS(=O)(=O)c2ccc3ccccc3c2)CCN1C(=O)C1(c2ccc(Cl)cc2)CCC1` (stereo unspecified) is “inactive”; for `CC(C)CCNC(=O)c1ccc2c(Cl)c3c(nc2c1)CCC3` it is “inactive”; for `O=C(Nc1cc(C(F)(F)F)ccc1Cl)c1nc2ccccc2nc1N1CCCCC1` it is “inactive”.
The same measure, in the same setting: next, `Cc1cnc(NC(=O)CSc2c(Cl)cccc2Cl)s1`: 14.6 µM (active); `COc1ccc(-c2nc3cnccn3c2NC(C)(C)CC(C)(C)C)cc1O`: 20.6 µM (active); `COc1ccc(-c2cnc3c(c2)C(=O)N([C@H](C)CO)C[C@@H](C)[C@H](CN(C)Cc2ccccc2)O3)cc1`: 14.6 µM (active).
Same read-out and setting: next, `NC(=O)COc1ccc(NC(=O)c2ccccc2-c2ccccc2)cc1`: “inactive”.
For `CCCCN(CC)CCCNC(=O)CS(=O)(=O)Cc1nc(-c2cccc(OC)c2)oc1C`, the Potency entry was “inactive”.
Same read-out and setting: the entry for `O=C(NCCc1cccc(F)c1)C1CC(O)CN1C(=O)Nc1ccccc1` (stereo unspecified) is “inactive”; for `COc1ccc(-c2ocnc2C(=O)Nc2ccc3c(c2)CCC3)cc1` it is “inactive”.
The same measure, in the same setting: next, `Cc1cccc(NS(=O)(=O)c2ccc(-c3cnc(C4CC4)o3)cc2)c1`: 0.731 µM (active); `Cn1c(=N)n(CC(O)c2cccs2)c2ccccc21` (stereo unspecified): “inactive”.
With `O=C(Cc1ccc([N+](=O)[O-])cc1)N/N=C/c1ccco1`, the Potency entry was “inactive”.
Regarding `Cc1ccc(CCNC(=O)CN2C(=O)CSc3ccc(S(=O)(=O)N4CCOCC4)cc32)cc1`, the Potency entry was “inactive”.
`COc1ccc(CCOC(=O)CNC(=O)c2ccc(Cl)cc2Cl)cc1`: the Potency result was “inactive”.
Regarding `C/C(=N\NC(=O)c1ccoc1C)c1ccccc1O`, the Potency is 10.3 µM (active).
As to `c1ccc2c(C[n+]3csc4ccccc43)cccc2c1`, the Potency is 0.92 µM (active).
As to `CCOC(=O)C1CCN(S(=O)(=O)c2ccc3c(c2)N(C)C(=O)CC(=O)N3C)CC1`, the Potency result is “inactive”.
Same read-out and setting: the entry for `CC1=CC(=NNS(=O)(=O)c2ccc([N+](=O)[O-])cc2)CC(C)(C)C1` is “inactive”; for `CC(C)C[C@H](NC(=O)Nc1cccc(C(F)(F)F)c1)C(=O)O` it is “inactive”; for `CCCCNc1nc2c(c(=O)n(C)c(=O)n2C)n1Cc1cccc(OC)c1` it is 2.91 µM (active).
On to `COC(=O)CSc1nccc(-c2cccs2)n1`, for which the Potency result is “inactive”.
On the same count and under the same terms, the entry for `Cc1ccc(NC(=O)c2ccccn2)cc1S(=O)(=O)N1CCOCC1` is “inactive”; for `Cc1ccccc1NC(=O)C(C)OC(=O)CCC(=O)N(CC(C)C)c1c(N)n(CC(C)C)c(=O)[nH]c1=O` (stereo unspecified) it is “inactive”; for `COc1ccc(F)cc1S(=O)(=O)NCC(c1ccc2c(c1)OCO2)N1CCN(C)CC1` (stereo unspecified) it is “inactive”.
Still for that read-out and setting: next, `COc1ccc(S(=O)(=O)N2CCOCC2)cc1C(=O)NC1CCCCC1`: “inactive”; `CO[C@@H]1CN(C)C(=O)c2cc(NC(=O)C3CC3)ccc2OC[C@H](C)N(C(=O)CN2CCOCC2)C[C@@H]1C`: “inactive”.
On the same count and under the same terms, next, `CCCn1nc(C(=O)NNC(=O)CSCC(=O)Nc2cc(C)on2)c2ccccc2c1=O`: “inactive”; `Cc1nc(N2CCN(c3ccccn3)CC2)c2c(C)c(C(=O)Nc3ccc(F)c(Cl)c3)sc2n1`: 16.4 µM (active).
Regarding `Cc1cc(=O)oc2cc(OCC(=O)N3CCN(c4ccc(F)cc4)CC3)c(Cl)cc12`, the Potency result was “inactive”.
The same measure, in the same setting: the entry for `Cc1ccc(Nc2nc3ccccc3nc2-n2nc(C)cc2C)c(Cl)c1` is “inactive”; for `O=C(CN1C(=O)NC2(CCOc3ccccc32)C1=O)NCc1ccc(F)cc1` (stereo unspecified) it is “inactive”.
In the case of `CC12CN(Cc3ccccc3)CC(C)(CN(Cc3ccccc3)C1)C2=NO`, the Potency was 23.1 µM (active).
In the case of `COc1ccc(C(C)=O)cc1COc1ccc(Cl)c(C)c1`, the Potency was 10.3 µM (active).
Still for that read-out and setting: the entry for `COc1cccc(NC(=O)c2csnn2)c1` is “inactive”; for `CC(O)c1ccc(OCCN(C)c2ccccn2)cc1` (stereo unspecified) it is “inactive”.
On the same count and under the same terms, the entry for `O=C1NNC(c2ccccc2)=N/C1=C\c1ccc(Cl)cc1` is “inactive”; for `O=C(CN1C(=O)c2ccc([N+](=O)[O-])cc2C1=O)Nc1nnc(C2CC2)s1` it is “inactive”.
As to `CCc1ccc(C(=O)COC(=O)c2ccco2)cc1`, the Potency result is “inactive”.
As to `CO[C@H]1[C@H](NC(=O)C(C)C)c2ccccc2C12CCN(Cc1cnc(N(C)C)s1)CC2`, the activity change, negative = growth inhibition is 1.26% [at 9.04 µM].
With `CC(=O)N1C(=O)/C(=C2\SC(=S)N(NC(=O)c3ccc(O)cc3)C2=O)c2ccccc21`, the Potency entry was “inactive”.
Consider `NC(=O)CN1CCCC1c1ccc2c(c1)OCCO2` (stereo unspecified), for which the Potency result is “inactive”.
`COC(=O)c1c(OCc2ccc(F)cc2)cc(=O)n2c1CCN(Cc1ccc3cccnc3c1)CC2`: the activity change, negative = growth inhibition is 8.77% [at 9.04 µM].
Still for that read-out and setting: next, `CCCCCCCC/C=C\CCCCCCCC(=O)OC[C@H](CO)OC(C)=O`: 0.476% [at 4.12 µM].
For the compound `CCCCCC1CC(COc2ccccc2)OC1=O` (stereo unspecified), the Potency result is “inactive”.
On the same count and under the same terms, next, `COc1ccc(-c2cc(NC=O)c3ncc(-c4ccccc4)n3c2)cc1OC`: 6.51 µM (active); `Cc1cccc(N2CCN(C(=O)c3ccc4c(c3)CCN4S(=O)(=O)c3ccccc3)CC2)c1C`: 5.8 µM (active); `CCCC[C@@H]1CN=C(N)N1CCCC`: 9.2 µM (active).
For `CC(C)(C)n1cnnc1Sc1ccc([N+](=O)[O-])cn1`, the Potency entry was “inactive”.
On the same count and under the same terms, the figure for `CC1CCCN(S(=O)(=O)c2ccc(C(=O)Nc3nnc(-c4ccncc4)o3)cc2)C1` (stereo unspecified) is 11.6 µM (active); for `COc1ccc(OC)c(NC(=O)/C=C/c2ccc(C)o2)c1` it is “inactive”.
`COc1ccccc1OC(C)C(=O)Nc1ccc(S(=O)(=O)Nc2nccs2)cc1` (stereo unspecified): the Potency result is “inactive”.
As for `COc1ccc(-c2noc(CCC(=O)N(C)c3ccccc3C)n2)cc1`, the Potency entry is “inactive”.
On the same count and under the same terms, next, `O=C(CO/N=C/c1ccccc1OC(F)F)NC1CCCC1`: “inactive”; `O=C(NC1CC(=O)N(c2ccc(F)cc2)C1)C1CCCCC1` (stereo unspecified): “inactive”; `Cc1nn(CC(=O)N2CCCCC2)c(=O)c2nn(-c3ccccc3)c(C)c12`: “inactive”.
Same read-out and setting: next, `CCCc1c(C(=O)O)cnn1-c1ccc(Cl)cc1`: “inactive”; `O=C(NC1CCCCC1)c1cc([N+](=O)[O-])ccc1N1CCOCC1`: “inactive”; `CCN(CC)c1ccc(/C=N/NC(=O)CNC(=O)c2cccs2)cc1`: “inactive”.
The same measure, in the same setting: next, `CC1Cc2cc(S(=O)(=O)CCC(=O)Nc3ccc(F)c(Cl)c3)ccc2N1C(=O)C1CC1` (stereo unspecified): 10.3 µM (active); `CCOc1ccc(C(=O)CCN2CCOCC2)cc1`: 3.26 µM (active).
Regarding `C[N+]1(CC(O)COc2ccccc2)CCN(C(=O)c2ccc([N+](=O)[O-])cc2)CC1` (stereo unspecified), the Potency entry is “inactive”.
Consider `Cc1ccc(C)c(N2C(=O)N(Cc3c(F)cccc3Cl)c3ccccc3S2(=O)=O)c1`, for which the Potency is 18.4 µM (active).
The same measure, in the same setting: next, `N#Cc1ccc(C(=O)Nc2nc(-c3cccs3)c(C(=O)C(F)(F)F)s2)cc1`: 1.64 µM (active); `Cc1cccc(C(=O)Nc2ccc(C(=O)N/N=C/c3cccc(C)n3)cc2)c1`: “inactive”; `COc1cccc(NC(=O)COc2cccnc2[N+](=O)[O-])c1`: “inactive”.
On to `O=C(Nc1ccc2nc(SCC(=O)N3CCc4ccccc43)sc2c1)c1ccccc1F`, for which the Potency result is “inactive”.
As to `O=C(Nc1ccc(F)cc1)C(=O)c1cn(CC(=O)N2CCOCC2)c2ccccc12`, the Potency result was “inactive”.
On the same count and under the same terms, next, `CCCCN1C(N)=NC[C@@H]1CC1CCCCC1`: 23.1 µM (active).
Same read-out and setting: the entry for `CCc1ccccc1OCC(=O)Nc1nnc(C2CC2)s1` is “inactive”; for `O=C(OCCN1CCOCC1)C1(c2ccccc2)CCCCC1` it is “inactive”.
On the same count and under the same terms, next, `Cn1cnc(S(=O)(=O)N2C[C@@H](O)COC[C@@H]3O[C@H](CC(=O)NC4CCC4)CC[C@H]32)c1`: “inactive”; `CC(=O)N(Cc1cc(=O)[nH]c2ccccc12)c1ccc(C)cc1C`: “inactive”; `CCOC(=O)N1CCN(c2c(NCCCN3CCCC(C)C3)c(=O)c2=O)CC1` (stereo unspecified): “inactive”.
In the case of `COc1cc(CCC(=O)Nc2ccncc2Cl)cc(OC)c1OC`, the Potency entry is “inactive”.
Consider `CCn1c(SCC(=O)NC2CC2)nnc1-c1ccncc1`, for which the Potency result was “inactive”.
On the same count and under the same terms, the entry for `COc1ccc(OCC(=O)NNC(=O)c2cccc(C)c2)cc1` is “inactive”.
Take `Cc1sc2c(c1C)c(=O)n(-c1ccccc1)c(=O)n2CC(=O)NCC1CCCO1` (stereo unspecified): the Potency entry was “inactive”.
On the same count and under the same terms, the entry for `Brc1cc(Br)c(Oc2cc(Br)c(Br)cc2Br)cc1Br` is “inactive”; for `COc1ccc(C(CNC(=O)c2cccnc2SC)N2CCOCC2)cc1` (stereo unspecified) it is “inactive”.
Same read-out and setting: next, `CCn1nc(C(=O)NNS(=O)(=O)c2cc(/C=C/C(=O)O)cc(OC)c2OC)c2ccccc2c1=O`: “inactive”; `COCC(C)NC(=O)COc1nncc2ccccc12` (stereo unspecified): “inactive”.
Regarding `COc1ccc(-c2cn3nc(N4CCC(C(=O)Nc5cccc(C)c5C)CC4)sc3n2)cc1`, the Potency is 20.6 µM (active).
Regarding `Cc1ccc(S(=O)(=O)NC(C(=O)N2CCOCCOCCOCCOCC2)c2ccccc2)cc1` (stereo unspecified), the Potency result is “inactive”.
On to `CNC[C@@H]1Oc2c(NS(C)(=O)=O)cccc2C(=O)N([C@@H](C)CO)C[C@H]1C`, for which the Potency result is “inactive”.
On the same count and under the same terms, next, `Cc1cccc(-c2ncc(CN3CCC(CO)(CCCc4ccccc4)CC3)cn2)c1`: 23.1 µM (active); `Cc1ccc(C(=O)O/N=C(\N)c2ccccn2)cc1Cl`: “inactive”.
Same read-out and setting: the entry for `CC1CCC(NC(=O)C2c3ccccc3C(=O)N2Cc2ccc3c(c2)OCO3)CC1` (stereo unspecified) is “inactive”.
The same measure, in the same setting: the entry for `CC(C)C(=O)Nc1nnc(SCC(=O)N2C(C)CCCC2C)s1` (stereo unspecified) is “inactive”.
